Targets with a hit are over-represented here; the source holds about 7,900 in all. About 0.6% of all pairs of compound and target were hits.
How the values were obtained:
Experiment in all cases: log2 fold change, soluble protein after heating vs DMSO (PISA); higher = thermal stabilisation; K562 cells, 10 uM, 30 min; active = over 0.2 and 3.5 SD of the protein, either way, in both replicates (recomputed)
[1] = compound: CC1=NC(=CC=C1)C2=C(N=C(N2)C(C)(C)C)C3=CC4=NC=CN=C4C=C3
Summary of the method: (§1)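 Aliquots of K562 cells (2×10^6 cells/mL) treated with 10 μM compound for 30 min were heated for 3 min over 48°C-58°C. After pooling and extraction in PBS with 0.5% NP-40 at 4°C, soluble protein from a 21,000xg, 90 min spin was quantified by TMTpro 16plex LC-MS/MS with channel sums equalised. Thermal stability is expressed against control samples, from duplicates, as a log2 fold change.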

Nexturastat A = compound: CCCCN(Cc1ccc(C(=O)NO)cc1)C(=O)Nc1ccccc1 [Nexturastat A]
Summary of the method: as §1

vemurafenib = compound: CCCS(=O)(=O)Nc1ccc(F)c(C(=O)c2c[nH]c3ncc(-c4ccc(Cl)cc4)cc23)c1F [vemurafenib]
Summary of the method: as §1

[2] = compound: CCCc1cc(C)[nH]c(=O)c1CNC(=O)c1cc(-c2ccnc(N3CCN(C)CC3)c2)cc2c1cnn2C(C)C
Summary of the method: as §1

barasertib = compound: CCN(CCCOc1ccc2c(Nc3cc(CC(=O)Nc4cccc(F)c4)[nH]n3)ncnc2c1)CCOP(=O)(O)O [barasertib]
Summary of the method: as §1

[3] = compound: CC[C@@H]1C(=O)N(C)c2cnc(Nc3ccc(C(=O)NC4CCN(C)CC4)cc3OC)nc2N1C1CCCC1
Summary of the method: as §1

[4] = compound: CC[C@H](C)N1C=C(C2=C(C=C(C=C21)C3=CN=C(C=C3)N4CCNCC4)C(=O)NCC5=C(C=C(NC5=O)C)C)C
Summary of the method: as §1

epoxomicin = compound: CC[C@H](C)[C@@H](C(=O)N[C@@H]([C@@H](C)O)C(=O)N[C@@H](CC(C)C)C(=O)[C@]1(CO1)C)NC(=O)[C@H]([C@@H](C)CC)N(C)C(=O)C [epoxomicin]
Summary of the method: as §1

[5] = compound: CCn1cc(-c2ccnc3[nH]c(-c4cccc(CN(C)C)c4)cc23)c(-c2ccc(NC(=O)N(C)C)cc2)n1
Summary of the method: as §1

[6] = compound: CN(C)CC(=O)Nc1ccc2[nH]c(=O)c3ccccc3c2c1
Summary of the method: as §1

rosiglitazone = compound: CN(CCOC1=CC=C(C=C1)C[C@H]2C(=O)NC(=O)S2)C3=CC=CC=N3 (racemic) [rosiglitazone]
Summary of the method: as §1

[7] = compound: CN1C2=C(C3=C1C(=O)N(N=C3)CC4=CC(=CC=C4)N)SC(=C2)S(=O)C
Summary of the method: as §1

[8] = compound: CN1CCC(CNc2ccc3ncc(-c4cccc(OC(F)(F)F)c4)n3n2)CC1
Summary of the method: as §1

[9] = compound: CC1=C(C=C(C=C1)NC(=O)C2=CC(=CC=C2)N(C)C)NC(=O)C3=CC=C(C=C3)O
Summary of the method: as §1

[10] = compound: CC1=CC=C(C=C1)SC2=C3C=C(SC3=CN=C2)C(=O)N
Summary of the method: as §1

[11] = compound: CCCS(=O)(=O)Nc1ccc(F)c(C(=O)c2c[nH]c3ncc(Cl)cc23)c1F
Summary of the method: as §1

givinostat = compound: CCN(CC)Cc1ccc2cc(COC(=O)Nc3ccc(C(=O)NO)cc3)ccc2c1 [givinostat]
Summary of the method: as §1

volasertib = compound: CC[C@@H]1C(=O)N(C)c2cnc(Nc3ccc(C(=O)N[C@H]4CC[C@H](N5CCN(CC6CC6)CC5)CC4)cc3OC)nc2N1C(C)C [volasertib]
Summary of the method: as §1

[12] = compound: CCn1c(C(=O)N(C2CC2)C2CC2)cc2c3c(ncn3C)c(Nc3cc(C)n(C)n3)nc21
Summary of the method: as §1

[13] = compound: CC1=C(C=C(C=C1)NC(=O)C2=CC(=CC=C2)C(C)(C)C#N)NC3=CC4=C(C=C3)N=CN(C4=O)C
Summary of the method: as §1

Measured: log2 fold change

NA, A0A494C071
inactive: [1] 0.011 | Nexturastat A -0.081 | vemurafenib -0.142 | [2] -0.159 | barasertib 0.043 | [4] 0.38 | epoxomicin -0.11 | [5] 0.189 | [6] -0.122 | rosiglitazone 0.125 | [7] -0.028
active: [3] -1.54 | [8] -1.73

NOS1AP (UniProt O75052)
inactive: [9] -0.016 | [10] 0.08 | Nexturastat A -0.058 | vemurafenib -0.335 | [11] -0.161 | [2] 0.101 | givinostat -0.117 | barasertib 0.046 | [3] 0.092 | volasertib 0.035 | epoxomicin 0.056 | [12] 0.04 | [6] 0.225 | rosiglitazone -0.001

MYO19 (UniProt Q96H55)
inactive: [9] 0.069 | [10] 0.091 | [1] -0.054 | Nexturastat A 0.382 | vemurafenib -0.082 | givinostat 0.143 | barasertib 0.039 | volasertib 0.007 | [4] 0.011 | epoxomicin 0.097 | [12] -0.138 | [5] -0.215 | [6] -0.081 | rosiglitazone 0.121 | [7] 0.076 | [8] 0.404
active: [11] 0.554

MLH1 (UniProt P40692)
Chain of UniProt P40692 (P40692 whole entry, looked up): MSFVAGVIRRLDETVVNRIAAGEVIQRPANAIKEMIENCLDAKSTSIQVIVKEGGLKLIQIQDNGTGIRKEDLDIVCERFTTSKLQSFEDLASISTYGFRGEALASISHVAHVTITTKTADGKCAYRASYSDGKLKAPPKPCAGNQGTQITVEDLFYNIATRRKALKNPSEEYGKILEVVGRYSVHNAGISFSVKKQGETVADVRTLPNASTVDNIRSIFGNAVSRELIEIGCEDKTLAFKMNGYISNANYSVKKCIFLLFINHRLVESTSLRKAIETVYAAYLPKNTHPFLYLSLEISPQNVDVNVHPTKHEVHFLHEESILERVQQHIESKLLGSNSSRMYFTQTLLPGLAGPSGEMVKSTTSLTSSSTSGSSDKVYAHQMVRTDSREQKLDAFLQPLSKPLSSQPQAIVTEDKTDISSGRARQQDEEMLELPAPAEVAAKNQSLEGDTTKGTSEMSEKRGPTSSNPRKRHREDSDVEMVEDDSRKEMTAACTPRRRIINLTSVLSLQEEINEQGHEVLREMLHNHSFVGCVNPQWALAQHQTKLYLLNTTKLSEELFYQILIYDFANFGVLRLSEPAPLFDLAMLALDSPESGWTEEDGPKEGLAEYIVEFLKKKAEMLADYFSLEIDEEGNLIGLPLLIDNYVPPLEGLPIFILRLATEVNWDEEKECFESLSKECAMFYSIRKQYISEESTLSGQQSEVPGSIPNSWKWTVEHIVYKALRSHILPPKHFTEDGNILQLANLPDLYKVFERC
active: [2] 0.584
inactive: [10] 0.023 | Nexturastat A -0.014 | [11] 0.276 | barasertib 0.11 | volasertib -0.385 | epoxomicin 0.11 | [5] 0.073 | rosiglitazone 0.264 | [7] 0.268 | [8] 0.112

NA (UniProt B2RBV5)
Chain of UniProt B2RBV5 (B2RBV5 whole entry, looked up): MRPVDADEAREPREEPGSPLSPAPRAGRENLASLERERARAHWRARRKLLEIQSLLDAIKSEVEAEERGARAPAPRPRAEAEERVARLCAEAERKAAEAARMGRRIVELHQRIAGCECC
active: epoxomicin 0.593
inactive: [13] -0.022 | [10] -0.245 | Nexturastat A 0.292 | [11] 0.005 | [2] 0.021 | barasertib 0.002 | [3] 0.135 | volasertib 0.163 | [4] 0.049 | [5] 0.128 | rosiglitazone -0.009 | [8] -0.08

NDUFA7 (UniProt M0R0N0)
inactive: [13] -0.011 | vemurafenib -0.195 | givinostat 0.104 | barasertib 0.052 | [12] -0.017 | [6] -0.092 | rosiglitazone 0.081

MT-ND2 (UniProt P03891)
inactive: [9] 0.109 | [10] -0.047 | [1] 0.062 | vemurafenib 0.065 | [11] 0.198 | [2] -0.123 | givinostat 0.006 | barasertib 0.079 | volasertib -0.021 | [4] -0.113 | [12] -0.007 | [5] 0.106 | [6] 0.195 | rosiglitazone 0.04 | [7] -0.13 | [8] 0.033

OGFOD2 (UniProt Q6N063)
Chain of UniProt Q6N063 (Q6N063 whole entry, looked up): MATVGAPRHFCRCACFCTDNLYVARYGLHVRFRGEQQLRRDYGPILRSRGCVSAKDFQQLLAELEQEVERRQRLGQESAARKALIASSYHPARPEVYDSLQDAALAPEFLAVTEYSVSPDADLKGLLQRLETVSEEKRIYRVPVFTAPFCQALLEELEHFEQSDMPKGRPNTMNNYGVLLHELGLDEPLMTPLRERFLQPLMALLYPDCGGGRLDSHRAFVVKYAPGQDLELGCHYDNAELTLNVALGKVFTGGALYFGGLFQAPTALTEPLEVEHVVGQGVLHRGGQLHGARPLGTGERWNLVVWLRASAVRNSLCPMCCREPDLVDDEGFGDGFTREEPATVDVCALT
active: [5] -0.372
inactive: [9] -0.007 | [1] -0.091 | Nexturastat A 0.117 | vemurafenib 0.001 | [2] 0.037 | givinostat -0.041 | barasertib 0.059 | [3] -0.007 | [4] -0.019 | epoxomicin 0.08 | [12] -0.033 | [6] 0.035 | rosiglitazone -0.027 | [7] 0.147 | [8] -0.112

OVCA2 (UniProt Q8WZ82)
Chain of UniProt Q8WZ82 (Q8WZ82 whole entry, looked up): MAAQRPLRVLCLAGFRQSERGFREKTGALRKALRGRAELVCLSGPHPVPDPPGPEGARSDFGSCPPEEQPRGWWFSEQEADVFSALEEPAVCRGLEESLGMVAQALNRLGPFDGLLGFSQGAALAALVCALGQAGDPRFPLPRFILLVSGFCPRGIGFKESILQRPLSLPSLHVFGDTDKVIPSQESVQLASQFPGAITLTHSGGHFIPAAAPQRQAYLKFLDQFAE
inactive: [9] -0.132 | [10] 0.013 | [1] 0.086 | [11] -0.048 | [2] -0.305 | barasertib 0.06 | [3] -0.352 | volasertib -0.47 | [4] 0.083 | [5] 0.086 | rosiglitazone -0.033 | [8] -0.116

MLST8 (UniProt Q9BVC4)
Chain of UniProt Q9BVC4 (Q9BVC4 whole entry, looked up): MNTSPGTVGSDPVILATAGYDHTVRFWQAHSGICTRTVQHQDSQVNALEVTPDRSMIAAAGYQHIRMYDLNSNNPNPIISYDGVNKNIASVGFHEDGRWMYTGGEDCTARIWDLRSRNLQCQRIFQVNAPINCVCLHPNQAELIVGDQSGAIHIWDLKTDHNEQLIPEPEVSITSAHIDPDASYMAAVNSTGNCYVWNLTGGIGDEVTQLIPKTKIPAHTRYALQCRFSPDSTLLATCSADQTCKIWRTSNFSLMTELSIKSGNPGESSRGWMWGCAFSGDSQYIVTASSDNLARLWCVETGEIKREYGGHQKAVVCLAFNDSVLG
inactive: [13] 0.118 | [10] 0.094 | [1] -0.079 | Nexturastat A 0.001 | vemurafenib 0.009 | [11] 0.031 | [2] -0.035 | givinostat -0.058 | barasertib 0.038 | [3] -0.22 | [4] 0.05 | epoxomicin -0.02 | [12] -0.099 | [6] 0.109 | rosiglitazone -0.029 | [7] -0.016
active: volasertib -0.353

NMU (UniProt P48645)
Chain of UniProt P48645 (P48645 whole entry, looked up): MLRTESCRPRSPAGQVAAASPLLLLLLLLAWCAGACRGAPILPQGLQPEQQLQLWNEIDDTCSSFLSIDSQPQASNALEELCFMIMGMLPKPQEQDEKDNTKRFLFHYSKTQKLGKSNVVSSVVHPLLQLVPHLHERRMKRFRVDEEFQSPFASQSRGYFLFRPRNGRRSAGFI
inactive: [9] -0.052 | [10] 0.09 | Nexturastat A 0.283 | vemurafenib 0.067 | [11] -0.127 | givinostat 0.001 | barasertib 0.002 | [3] 0.094 | volasertib 0.072 | [4] 0 | epoxomicin 0.077 | [12] -0.044 | [5] 0.008 | [6] -0.017 | rosiglitazone -0.021 | [7] -0.008 | [8] 0.271
active: [1] 0.411

NOLC1 isoform 3 (UniProt Q14978)
inactive: givinostat -0.02 | [12] -0.275

MRM2 (UniProt Q9UI43)
Chain of UniProt Q9UI43 (Q9UI43 whole entry, looked up): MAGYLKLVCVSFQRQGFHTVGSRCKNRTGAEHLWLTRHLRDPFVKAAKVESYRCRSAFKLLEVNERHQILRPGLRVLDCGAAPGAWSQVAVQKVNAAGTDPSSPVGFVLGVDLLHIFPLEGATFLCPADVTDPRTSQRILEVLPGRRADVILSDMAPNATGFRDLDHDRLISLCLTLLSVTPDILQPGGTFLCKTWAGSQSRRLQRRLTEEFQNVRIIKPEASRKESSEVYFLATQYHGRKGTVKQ
inactive: [10] 0.046 | vemurafenib 0.047 | [11] -0.078 | givinostat 0.001 | volasertib -0.083 | [4] 0.008 | [12] 0.065 | [6] -0.122 | [7] -0.042

NPC1L1 (UniProt Q9UHC9)
inactive: [13] -0.014 | [10] 0.152 | [1] 0.02 | vemurafenib -0.213 | [11] -0.109 | [2] 0.012 | barasertib -0.037 | [3] -0.029 | volasertib -0.016 | [4] 0.2 | [6] -0.016 | rosiglitazone 0.045 | [7] -0.081

NRGN (UniProt Q92686)
Chain of UniProt Q92686 (Q92686 whole entry, looked up): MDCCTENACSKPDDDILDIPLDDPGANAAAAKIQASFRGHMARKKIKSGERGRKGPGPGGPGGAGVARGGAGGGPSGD
inactive: [9] -0.168 | [10] 0.087 | [1] -0.171 | Nexturastat A 0.143 | [11] 0.032 | givinostat -0.034 | barasertib -0.14 | volasertib 0.052 | [4] -0.088 | epoxomicin 0.162 | [12] 0.021 | [5] 0.14 | rosiglitazone 0.127 | [8] -0.547

NEU3 isoform 2 (UniProt Q9UQ49)
Chain of UniProt Q9UQ49 (Q9UQ49 whole entry, looked up): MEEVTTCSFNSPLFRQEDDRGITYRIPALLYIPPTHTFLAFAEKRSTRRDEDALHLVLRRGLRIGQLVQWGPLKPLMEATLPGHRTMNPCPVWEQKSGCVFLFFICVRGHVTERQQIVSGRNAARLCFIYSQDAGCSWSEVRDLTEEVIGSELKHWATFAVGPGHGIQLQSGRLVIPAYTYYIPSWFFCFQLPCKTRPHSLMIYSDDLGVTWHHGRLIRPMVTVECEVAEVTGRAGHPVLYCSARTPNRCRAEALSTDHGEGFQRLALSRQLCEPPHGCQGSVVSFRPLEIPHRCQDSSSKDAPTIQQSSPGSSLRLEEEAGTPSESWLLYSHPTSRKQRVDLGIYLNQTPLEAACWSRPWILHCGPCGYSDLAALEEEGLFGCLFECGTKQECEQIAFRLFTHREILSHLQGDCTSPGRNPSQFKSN
inactive: [13] 0.022 | [10] -0.112 | [11] 0.133 | givinostat 0.189 | volasertib -0.158 | [12] -0.074

NA, A0A1W2PSA9
inactive: [9] 0.108 | [5] 0.08 | [7] 0.279 | [8] 0.057

NIPSNAP3B (UniProt Q9BS92)
Chain of UniProt Q9BS92 (Q9BS92 whole entry, looked up): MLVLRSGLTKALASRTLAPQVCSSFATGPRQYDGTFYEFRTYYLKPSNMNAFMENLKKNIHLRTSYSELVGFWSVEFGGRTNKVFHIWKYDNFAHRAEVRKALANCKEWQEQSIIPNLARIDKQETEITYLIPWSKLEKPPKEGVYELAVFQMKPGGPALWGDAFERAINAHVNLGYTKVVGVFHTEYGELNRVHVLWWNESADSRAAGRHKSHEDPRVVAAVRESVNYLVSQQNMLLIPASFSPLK
inactive: [13] -0.133 | [10] 0.049 | [1] 0.023 | vemurafenib 0.065 | [11] 0.016 | [2] -0.001 | givinostat -0.088 | barasertib 0.016 | [3] -0.238 | volasertib -0.028 | [4] 0.039 | [12] -0.039 | [5] -0.019 | [6] -0.088 | rosiglitazone -0.069 | [7] -0.176 | [8] 0.073

OXR1 isoform 2 (UniProt Q8N573)
Chain of UniProt Q8N573 (Q8N573 whole entry, looked up): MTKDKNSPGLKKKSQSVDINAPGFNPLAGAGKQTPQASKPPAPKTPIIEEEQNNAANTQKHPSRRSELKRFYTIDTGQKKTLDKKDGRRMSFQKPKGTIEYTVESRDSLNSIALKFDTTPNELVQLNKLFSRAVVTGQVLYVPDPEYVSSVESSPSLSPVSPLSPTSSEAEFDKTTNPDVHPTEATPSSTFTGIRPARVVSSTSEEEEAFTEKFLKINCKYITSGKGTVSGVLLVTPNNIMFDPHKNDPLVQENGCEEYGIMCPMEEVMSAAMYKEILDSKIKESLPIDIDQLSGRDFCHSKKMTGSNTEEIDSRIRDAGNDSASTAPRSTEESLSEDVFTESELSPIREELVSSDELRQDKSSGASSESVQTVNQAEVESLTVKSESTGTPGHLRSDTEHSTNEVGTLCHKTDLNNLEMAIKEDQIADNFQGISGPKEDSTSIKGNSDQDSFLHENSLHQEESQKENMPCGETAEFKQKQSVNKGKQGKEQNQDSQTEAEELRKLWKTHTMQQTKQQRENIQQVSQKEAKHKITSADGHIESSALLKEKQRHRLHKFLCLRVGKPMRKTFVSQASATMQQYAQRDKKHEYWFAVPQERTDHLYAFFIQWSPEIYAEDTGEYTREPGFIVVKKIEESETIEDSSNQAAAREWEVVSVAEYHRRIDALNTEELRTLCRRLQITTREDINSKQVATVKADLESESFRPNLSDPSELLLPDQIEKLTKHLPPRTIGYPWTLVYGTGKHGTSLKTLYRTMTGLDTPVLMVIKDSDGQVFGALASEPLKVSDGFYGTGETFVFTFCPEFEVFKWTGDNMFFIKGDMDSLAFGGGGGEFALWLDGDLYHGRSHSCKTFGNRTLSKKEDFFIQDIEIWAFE
inactive: [9] -0.007 | [10] 0.008 | [1] -0.071 | Nexturastat A 0 | vemurafenib 0.126 | [11] 0.027 | [3] -0.092 | volasertib -0.09 | [4] -0.082 | epoxomicin 0.127 | [5] 0.056 | [6] -0.004 | [7] -0.015 | [8] -0.244

NKAP (UniProt Q8N5F7)
inactive: [9] 0.233 | [10] 0.017 | [1] 0.052 | Nexturastat A 0.042 | vemurafenib 0.073 | [11] 0.046 | [2] 0.15 | givinostat 0.044 | barasertib -0.165 | [3] 0.026 | volasertib -0.3 | [4] 0.082 | epoxomicin -0.109 | [12] -0.028 | [5] 0.092 | [6] 0.052 | rosiglitazone 0.024 | [7] -0.025 | [8] -0.164

MOB3B (UniProt Q86TA1)
Chain of UniProt Q86TA1 (Q86TA1 whole entry, looked up): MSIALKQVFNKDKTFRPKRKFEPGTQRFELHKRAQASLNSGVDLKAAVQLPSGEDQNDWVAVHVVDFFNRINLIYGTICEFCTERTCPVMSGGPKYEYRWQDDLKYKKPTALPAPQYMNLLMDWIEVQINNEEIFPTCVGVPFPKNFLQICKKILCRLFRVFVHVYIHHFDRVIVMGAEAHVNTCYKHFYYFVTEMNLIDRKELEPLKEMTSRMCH
active: volasertib -0.633
inactive: [10] -0.147 | [1] -0.033 | vemurafenib 0.137 | [11] -0.272 | [2] 0.039 | givinostat 0.174 | barasertib 0.018 | [4] -0.045 | [12] 0.149 | [5] -0.016 | [6] 0.034 | rosiglitazone 0.202 | [8] -0.159

NAGPA (UniProt Q9UK23)
Chain of UniProt Q9UK23 (Q9UK23 whole entry, looked up): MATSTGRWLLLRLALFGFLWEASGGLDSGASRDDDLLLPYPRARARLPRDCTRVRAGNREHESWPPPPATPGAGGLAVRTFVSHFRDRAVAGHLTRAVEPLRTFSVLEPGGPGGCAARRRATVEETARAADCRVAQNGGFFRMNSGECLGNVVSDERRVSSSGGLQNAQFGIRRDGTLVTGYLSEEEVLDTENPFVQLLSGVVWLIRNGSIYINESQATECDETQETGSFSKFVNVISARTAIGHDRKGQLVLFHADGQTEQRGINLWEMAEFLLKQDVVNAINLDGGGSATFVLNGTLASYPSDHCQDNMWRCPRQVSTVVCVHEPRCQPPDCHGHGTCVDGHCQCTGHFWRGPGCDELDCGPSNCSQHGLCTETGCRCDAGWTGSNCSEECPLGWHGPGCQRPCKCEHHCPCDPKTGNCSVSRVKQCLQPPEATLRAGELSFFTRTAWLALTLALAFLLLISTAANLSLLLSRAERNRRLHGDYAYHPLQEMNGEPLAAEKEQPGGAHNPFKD
inactive: [13] -0.028 | [10] -0.004 | [1] 0.054 | Nexturastat A -0.131 | [11] -0.067 | [2] -0.066 | givinostat 0.002 | barasertib -0.133 | [3] 0.213 | [4] -0.065 | epoxomicin 0.071 | [12] -0.022 | [5] 0.084 | rosiglitazone -0.061 | [7] -0.084 | [8] -0.083
active: volasertib 0.555

MXRA7 isoform 3 (UniProt P84157)
Chain of UniProt P84157 (P84157 whole entry, looked up): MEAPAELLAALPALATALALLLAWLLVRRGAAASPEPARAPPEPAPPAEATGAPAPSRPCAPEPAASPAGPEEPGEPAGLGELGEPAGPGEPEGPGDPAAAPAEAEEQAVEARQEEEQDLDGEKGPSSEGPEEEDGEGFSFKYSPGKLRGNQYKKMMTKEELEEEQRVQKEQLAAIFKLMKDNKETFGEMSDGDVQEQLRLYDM
inactive: [9] 0.178 | [10] -0.174 | [11] 0.193 | volasertib -0.01
